Hit rate of the full screen: of about 300,000 compounds, about 3,700 (1.2%) were called active. Roughly 20% stayed inconclusive and do not appear here. The full list was thinned out, with actives kept by preference. Values without a mark were called inactive. Calls come from the whole dose curve; tested in HEK293 cells.
Test: qHTS for Inhibitors of binding or entry into cells for Lassa Virus; note: nearly all actives have a fitted effect of over 50% in size
Conditions: Lassa virus pseudotype entry inhibition, cell reporter; series mostly up to 37.9 µM; activity change, negative = inhibition: at the top concentration
% is set by controls: 0 for no effect and ±100 for the full control effect; potency is the fitted concentration of half-maximal effect.

Structure (SMILES)	Potency	activity change, negative = inhibition
Cc1cccc(N2CCN(C(=O)Cn3ncc4c5ccccc5n(C)c4c3=O)CC2C)c1 (stereo not given)	–	8.45% [at 46.1 µM]
Cc1ccc(OCCSc2nc3ccc(NC(=O)COc4ccc(C)cc4)cc3s2)cc1	–	6.03% [at 46.1 µM]
C=CCn1c(C)cc(C2=NNC(=NCC)SC2)c1C	1.64 µM (active)	–
CCOc1ccc(NC(=O)CSc2nncn2C)cc1	–	-5.3%
Cc1ccc(NC(=O)CSc2nn3c(=O)c(C)nnc3s2)cc1Cl	–	13.1%
CC12C=C(C=Cc3ccc(F)cc3)C(C)(C1)C(c1ccc(F)cc1)CC2=O (stereo not given)	–	-4.68% [at 14.3 µM]
O=C(CC(=O)c1cccnc1)c1ccccc1	–	-17.8% [at 46.1 µM]
Cc1ccc(NC(=O)C2CC2)cc1S(=O)(=O)N1CCOCC1	–	0% [at 46.1 µM]
O=C(NCCN1CCN(Cc2ccccc2)CC1)c1cc2c(=O)[nH]c3ccccc3c2s1	–	-33.8%
CCOc1ccc(CNC(=O)CCc2c(C)nn(-c3ccc(N4CCCCC4)nn3)c2C)cc1	–	-7.82% [at 46.1 µM]
CCCCCCn1c(CN2CCCCC2)nc2c1c(=O)n(C)c(=O)n2C	–	-21.6%
O=C(NNc1nc(N2CCCC2)nc(N2CCCC2)n1)c1ccccc1	–	15.5%
CC(=NNC(=S)N1CCCCCC1)c1ccccn1	0.316 µM (active)	–
COC(=O)Cc1nc2c(N)nc(N)nc2[nH]c1=O	–	-1.05% [at 46.1 µM]
Cc1cc(C)c2nc3nc(C)cc(C)c3c(N)c2c1	12.6 µM (active)	–
CCn1c(=S)[nH]c2cc(S(=O)(=O)N3CCOCC3)ccc21	–	17%
CC(C)c1nc2sc3c(c2c(=O)n1N)CC(C)(C)OC3	–	4.95% [at 46.1 µM]
CCOC(=O)N1CCN(C(=O)C2CCCN(c3ncnc4c3sc3cccc(F)c34)C2)CC1 (stereo not given)	–	17.2% [at 46.1 µM]
COc1cccc(N(CC(=O)N2CCc3ccccc3C2)S(C)(=O)=O)c1	–	-7.14%
CCOC(=O)C1CCN(C(=O)C2CCCN(S(=O)(=O)c3ccc(OC)c(Cl)c3)C2)CC1 (stereo not given)	–	-4.15%
O=C(CN1CCSc2ccccc21)N1CCN(c2ccccc2)CC1	–	7.02% [at 46.1 µM]
O=C(Nc1ccc(-c2nc3cc(NC(=O)c4ccccc4Cl)ccc3o2)cc1)c1ccccc1Cl	–	-18% [at 46.1 µM]

Structure (SMILES)	Potency	activity change, negative = inhibition
O=C1/C(=C\c2ccc(O)cc2)CCC1CNc1ccc(Cl)cc1 (stereo not given)	–	-15%
CCOC(=O)CSc1nc2sc3c(c2c(=O)[nH]1)CC(C)(C)OC3	–	20%
Cc1cc(C2=NNC(=Nc3ccc(S(=O)(=O)N4CCOCC4)cc3)SC2)c(C)n1CC1CCCO1 (stereo not given)	–	0.163% [at 46.1 µM]
C/C(=N\NC(=O)Cc1ccc(F)cc1)c1ccc(F)cc1	–	0.896%
Nc1c(-c2ccccc2)nnn1Cc1ccccc1	–	-13.1% [at 46.1 µM]
COc1ccc(C2NCCCC2c2ccccc2)cc1 (stereo not given)	–	6.16%
CC(=O)Oc1cccc(N2C(=O)C3CC=C(Cl)CC3C2=O)c1 (stereo not given)	–	24.4%
Cc1c(C(=O)N2CCCc3ccccc32)oc2ccccc12	–	0.632% [at 46.1 µM]
O=C(Nc1ccc(NC(=O)c2ccccc2F)cc1)c1ccccc1F	–	-13%
COc1cc2c(cc1OC)CN(C(C)C(=O)Nc1cccc(S(=O)(=O)N3CCOCC3)c1)CC2 (stereo not given)	–	-4.84%
Cc1cc(C)c(C)c(S(=O)(=O)Nc2cccnc2)c1C	–	-11.1%
CCn1c(/C=C/c2ccc([N+](=O)[O-])o2)nc2ccccc2c1=O	3.66 µM (active)	–
C=CCn1cc(C(=O)NCc2ccc(Cl)cc2)c(=O)c2cc(S(=O)(=O)N(CC)CC)ccc21	0.398 µM (active)	–
Cc1cc(C)nc(Nc2cc([N+](=O)[O-])ccc2C)n1	–	-1.28%
C/C(=N\NC(=S)NCc1ccccc1)c1ccc(Cl)cc1	5.8 µM (active)	–
NS(=O)(=O)c1ccc(Nc2nc(-c3ccccc3)cs2)cc1	–	-25.5%
O=C(CSc1cccc2cccnc12)N/N=C/c1cccnc1	–	-3.85% [at 46.1 µM]
O=C(CCCn1c(=O)c2cccn2c2cccnc21)NCc1ccc(F)cc1	–	16.8% [at 46.1 µM]
O=C(NC1CC(=O)N(c2ccccc2)C1)c1ccco1 (stereo not given)	–	0.379% [at 46.1 µM]
CCCCN(CC(=O)Nc1cccc(S(=O)(=O)N2CCCC2)c1)Cc1nc2ccccc2c(=O)[nH]1	–	-17.3%
O=C(Cc1ccc(S(=O)(=O)N2CCOCC2)s1)Nc1ccc(Br)c(C(F)(F)F)c1	–	-16.6%
O=C(COc1cccnc1[N+](=O)[O-])Nc1ccc(Cl)cc1F	–	-13.2% [at 46.1 µM]

Structure (SMILES)	Potency	activity change, negative = inhibition
CCNC(=S)N1CCN(c2ncccn2)CC1	–	3.81%
CCOC(=O)CN(Cc1ccc(OC)c(OC)c1)S(=O)(=O)c1ccc(OC)cc1	–	-21.2%
O=C(CCc1ccccc1Cl)Nc1ccc(S(=O)(=O)Nc2nccs2)cc1	–	-5.82%
Cc1ccc(-c2nnc(-c3ccc(NC(=O)c4cccs4)cc3)o2)cc1	7.3 µM (active)	–
C=C(C)COc1ccc(-c2n[nH]c(C)c2-c2ccccc2)c(O)c1	1.78 µM (active)	–
O=C(Nc1cccc(F)c1)NC1CCCCCCC1	12.6 µM (active)	–
CC(=O)N/C(=C/c1ccc(Cl)cc1)C(=O)NCCc1c[nH]c2ccccc12	–	0.212%
Cc1ccc(-n2c(SCC(=O)Nc3ncc(Cl)cc3Cl)nc3ccccc32)cc1	0.291 µM (active)	–
COc1ccc(C(=O)Nc2cccc(/C=C(/CCC(=O)O)c3nc4ccccc4s3)c2)cc1	–	14.6% [at 46.1 µM]
COc1ccc(C(=O)C(C)OC(=O)c2cccc(S(=O)(=O)Nc3c(C)n(C)n(-c4ccccc4)c3=O)c2)cc1 (stereo not given)	–	-2.92%
O=C(/C=C/c1cccc([N+](=O)[O-])c1)OCC(=O)N1CCOCC1	–	-4.28%
CC(C)Oc1ccc(NC(=O)c2cc3ccccc3o2)cc1	–	8.89% [at 46.1 µM]
Cc1nn(-c2ccc(N3CCCCC3)nn2)c(C)c1CCC(=O)NCc1ccc(F)cc1	–	-18.5% [at 46.1 µM]
O=C(OC12CC3CC(CC(C3)C1)C2)c1ccc(NCc2cc(O)ccc2O)cc1	10 µM (active)	–
Cc1c(NC(=S)NCc2ccc(F)cc2)cccc1[N+](=O)[O-]	–	-4.19%
O=C(CC(O)(C(F)(F)F)C(F)(F)F)Nc1ccc(Cl)c(Cl)c1	4.61 µM (active)	–
Cn1nnnc1SCC(=O)N1CCN(C(c2ccccc2)c2ccccc2)CC1	–	0.563%
O=C(NCCc1ccc(Cl)cc1)c1ccc2c(c1)N(Cc1ccc(F)cc1)C(=O)CS2	–	0.26% [at 46.1 µM]
O=C1NC(=O)C(CCc2ccccc2)(c2ccccc2)N1 (stereo not given)	–	-11.9%
CCOc1ccc(C(=O)Nc2cc(OC)ccc2OC)cc1	–	20.4%
CC(=NNC(=O)c1ccc2nc[nH]c2c1)c1ccc(Br)cc1	–	-8.19% [at 46.1 µM]
